Structures are written as SMILES. In all, about 48,000 compounds went through this assay and about 13,000 (27%) showed an effect of 50% or more. This is one part of the list.

In this test the test system is Wolbachia pipientis. Description: Anti-Wolbachia Cell-Based Screen. The test is classed as functional. The note with it: 5 µM. Set-up: scale not given: in the data most compounds retested in dose-response had high values.
As for `CCOCCN1CCN(CCc2nc3ccccc3c(=O)[nH]2)CC1`, the “Percent Effect” value is on record as -16.1%.
Regarding `CSCC[C@@H](CO)Nc1nc(-c2ccccn2)nc2c1c(C)nn2C`, the “Percent Effect” value is -12.31%.
With `CC(=O)NCCn1ccc(-c2ccccn2)n1`, the “Percent Effect” value is listed as 104.5%.
`CC(C)n1nc(CN2CCCC2=O)c2c1CN(C(=O)c1ccco1)C2`: the “Percent Effect” value is on record as 113.5%.
Turning to `CC(=O)NCC(=O)N1Cc2cnc(CC(C)C)nc2C1`, the “Percent Effect” value is given as 15.63%.
Consider `Cc1cccc(CN2C[C@@H]3CC[C@H](C2)N(Cc2c(C)noc2C)C3=O)n1`, for which the “Percent Effect” value amounted to -29.28%.
Turning to `Cc1ccc(CN2CC[C@H]3OCC[C@@H](C(=O)NCC4CC4)[C@@H]3C2)o1`, the “Percent Effect” value worked out at -3.1%.
The figure for `O=C(c1ccccc1)N1CC(C(=O)N2CCOCC2)C2(CCOCC2)C1` (configuration not stated) is -41.49%; for `O=C(CCSc1ccccc1)NS(=O)(=O)c1ccc2c(c1)OCCO2` it is 13.89%; for `CC(Cc1cccc(F)c1)C(=O)NS(=O)(=O)c1ccc2c(c1)OCCO2` (configuration not stated) it is -30.67%.
The same measure for `Cc1sc(Br)cc1S(=O)(=O)NCCN.Cl`: -12.99%.
On to `CCNc1ncc(C(=O)N2CCOC(CCCC(C)C)C2)cn1` (configuration not stated), for which the “Percent Effect” value is 18.06%.
The figure for `Cc1noc(CN(C)C(=O)CCn2cnc3ccccc32)n1` is -9.657%; for `CCCC(=O)NCc1cccc(C(=O)OC)c1` it is -9.94%; for `COC(=O)c1cccc(C2CNCCN2C)c1` (configuration not stated) it is 77.97%.
Take `Cc1nc(CN2CCCC2Cn2ccnc2C(C)C)nc2ccccc12` (configuration not stated): the “Percent Effect” value turned out to be 0.1374%.
For the compound `COc1c(C2CCCN2C(=O)c2nccnc2N)c(C)nn1C` (configuration not stated), the “Percent Effect” value is on record as 108.6%.
Turning to `O=C(Nc1ccc2scnc2c1)N1CCN([C@H]2CCCC[C@@H]2O)CC1`, the “Percent Effect” value is -4.588%.
Turning to `CC(C)c1nnc(NC(=O)c2cccc(OCC(F)(F)F)n2)[nH]1`, the “Percent Effect” value is -13.63%.
For `COc1ccc(C(C(=O)O)N(C)Cc2c(C)nn(C)c2C)c(C)c1` (configuration not stated), the “Percent Effect” value worked out at 108.6%.
`Cc1cc(C)c2c(N3CCCN(C(=O)C4CCC4)CC3)ncnc2n1`: the “Percent Effect” value is listed as 89.28%.
Regarding `Cc1cc(-c2ccc(C(C)N3CCOCC3)cc2)cnc1N` (configuration not stated), the “Percent Effect” value was 25.58%.
Consider `O=C(NC1CCCC1)C1Cc2nc(-c3ccsc3)sc2N1CC1CC1` (configuration not stated), for which the “Percent Effect” value stood at 63.55%.
The same measure for `CSc1ccccc1CN1CCn2nc(CNC(C)=O)cc2C1`: -10.31%; for `CN(C)C[C@H]1OC[C@@H]2CCN(C(=O)c3cccn3C)C[C@@H]21.O=C(O)C(F)(F)F`: -2.348%.
The figure for `O=C(NCCn1ccc(-c2ccncc2)n1)c1ccncc1` is -0.4931%.
As to `COC(=O)C(C)CN(C)S(=O)(=O)c1c(Br)cc2[nH]c(=O)oc2c1Cl` (configuration not stated), the “Percent Effect” value is listed as 24.19%.
Regarding `COc1ccc(N2CCC(NCc3csc(C(C)C)n3)CC2)cc1`, the “Percent Effect” value is listed as -0.6873%.
The figure for `COCCNC(=O)Cn1c(C)cc2nc(SC)n(CC(C)C)c(=O)c21` is 0.09267%; for `CN(C)c1cccc(C2CCN(c3ncccn3)CC2)n1` it is 105.5%; for `COCCn1nc(C(=O)N2CCCC2c2cccc(F)c2)ccc1=O` (configuration not stated) it is 1.762%.
Consider `COC(=O)CCCN(C)C(=O)c1cc(F)cc2[nH]cnc12`, for which the “Percent Effect” value was -15.15%.
The figure for `COc1ncccc1NC(=O)N1CCCC1c1cc(C)no1` (configuration not stated) is -4.048%; for `CCC(=O)N1CC[C@H]2[C@H](C[C@@H](Cn3cccn3)N2c2nccs2)C1.O=C(O)C(F)(F)F.O=C(O)C(F)(F)F` it is 119.1%.
In the case of `CNC(=O)CN(C)c1cncc(OCc2ccccc2)n1`, the “Percent Effect” value is recorded as -7.002%.
Consider `Cc1ccc(N2CCO[C@H]3CN(Cc4cc(C)on4)CC[C@H]3C2=O)cn1.O=C(O)C(F)(F)F.O=C(O)C(F)(F)F`, for which the “Percent Effect” value was -4.354%.
In the case of `Cc1nn(C)c(C)c1CC(C)NC(=O)NCc1ccoc1C` (configuration not stated), the “Percent Effect” value came to -1.757%.
